Laboratory results as given in PMC5540273 (PLoS ONE, 2017).

Key:
Details in all cases: concentration: 1 μM, replicates: in singlicate; n = 1
[1] = system: CSK
[2] = system: CSNK1A1L
[3] = system: CSNK1A1
[4] = system: CSNK1D
[5] = system: CSNK1E
[6] = system: CSNK1G1
[7] = system: CSNK1G2
[8] = system: CSNK1G3
[9] = system: CSNK2A1
[10] = system: CSNK2A2
[11] = system: T1, CTK
T1 construct: gene MATK

[12] = system: DAPK1
[13] = system: DAPK2
[14] = system: DAPK3
[15] = system: T2, DCAMKL1
T2 construct: gene DCLK1

[16] = system: T3, DCAMKL2
T3 construct: gene DCLK2

[17] = system: T4, DCAMKL3
T4 construct: gene DCLK3

[18] = system: DDR1
[19] = system: DDR2
[20] = system: T5, DLK
T5 construct: gene MAP3K12
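Note: KINOMEscan kinase panel screen.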

SMILES	%Inh [1] [%]	%Inh [2] [%]	%Inh [3] [%]	%Inh [4] [%]	%Inh [5] [%]	%Inh [6] [%]	%Inh [7] [%]	%Inh [8] [%]	%Inh [9] [%]	%Inh [10] [%]	%Inh [11] [%]	%Inh [12] [%]	%Inh [13] [%]	%Inh [14] [%]	%Inh [15] [%]	%Inh [16] [%]	%Inh [17] [%]	%Inh [18] [%]	%Inh [19] [%]	%Inh [20] [%]
O=C(Nc1n[nH]c2nc(-c3cccs3)c(Br)cc12)C1CCCC1 [SB-743341]	9	13	27	0	0	0	0	0	10	17	49	0	3	3	0	7	22	27	0	0
COC(=O)C(NC(=O)NC1CCN(c2ccnc(Nc3ccc(F)cc3)n2)C1)c1ccccc1 (centres unmarked) [GSK1379712]	0	3	0	92	19	5	1	25	3	0	0	15	0	25	17	12	0	0	39	0
Nc1ncnc2occ(-c3ccc4c(c3)CCN4C(=O)Cc3cc(F)ccc3F)c12 [GSK2645446]	0	1	1	0	30	4	0	38	0	11	0	0	0	0	10	0	0	0	25	8
CCn1c(-c2c(N)noc2C)nc2cnccc21 [SB-737856]	0	18	0	13	11	8	0	9	0	0	14	0	0	0	5	30	0	0	0	41
Cc1ccc(NC(=O)Nc2ccc(Cl)cc2)cc1-c1ccc(C(=O)Nc2ccncc2)cc1 [GSK1398472]	0	1	0	6	26	2	7	36	0	0	0	16	0	15	18	0	0	99.8	64	0
NS(=O)(=O)c1cccc(N/C=C2\C(=O)Nc3ccc(S(=O)(=O)Cc4c(Cl)cccc4Cl)cc32)c1 [GSK398099]	0	11	0	12	18	12	0	28	0	19	0	100	1	21	38	10	0	0	0	52
COc1cccc(C2=C(Nc3cc(Cl)c(O)c(Cl)c3)C(=O)NC2=O)c1 [SB-390767]	0	5	0	13	24	100	0	25	0	0	10	0	0	17	11	0	26	96.1	18	0
Cc1ccccc1-c1cc(-c2c[nH]nc2-c2ccccn2)ccn1 [GW680061]	0	7	12	24	16	2	0	1	13	0	0	0	0	25	0	6	12	79	5	32
COc1cccc(CNC(=O)NC2CCN(c3ccnc(Nc4ccc(F)cc4)n3)C2)c1 (centres unmarked) [GSK1379723]	0	21	19	4	11	0	0	16	0	2	22	0	22	7	9	0	0	7	0	0
Fc1ccc(-c2nc[nH]c2-c2ccncc2)cc1 [SB-217360]	6	24	93.3	91.9	97.7	5	0	5	0	0	31	0	0	8	29	0	0	9	34	0
